Source: PubChem BioAssay (National Center for Advancing Translational Sciences (NCATS))
ClpP mod: qHTS Assay for Activators of ClpP; ATP-dependent Clp protease proteolytic subunit (Bacillus subtilis (strain 168)), P80244; purified B. subtilis ClpP, FRET peptide cleavage, 20 min; 1.9% of 340,000 active; Potency, µM (top dose mostly 57.5 µM); AID 651965, 2013; active means well fitted falling curve with a large enough effect; inconclusive means small, poorly fitted or top-dose-only effect; inactive means no such curve, though single readings can be large or run the other way; further: the source files actives as falling curves though it sought activators and does not explain the sign; nearly all actives have a fitted effect of over 65% in size
Target sequence (P80244 whole entry, looked up): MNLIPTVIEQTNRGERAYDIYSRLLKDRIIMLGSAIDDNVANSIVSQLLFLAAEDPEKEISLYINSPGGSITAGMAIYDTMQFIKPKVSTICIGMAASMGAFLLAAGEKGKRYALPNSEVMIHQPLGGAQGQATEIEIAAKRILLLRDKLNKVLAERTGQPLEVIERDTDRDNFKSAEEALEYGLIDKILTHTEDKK
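Purified B. subtilis ClpP, 10 microg/mL final in Tris/HCl pH8 with KCl, BSA, glycerol and Tween-20, cleaved an Abz/nitrotyrosine-quenched decapeptide. Fluorescence (ex 320, em 430) was read at 0 and 20 min at room temperature. Delta was normalized to 5.8 microM ADEP and DMSO/no-enzyme controls.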
Mito fusion yeast: blocks mitochondrial division or promotes mitochondrial fusion; S. cerevisiae fusion-defective mutant growth rescue, CellTiterGlo 48 h; Potency, µM (doses to about 46.1 µM), most hits filed as activators; 0.23% of 320,000 active; AID 485298; further: nearly all actives have a fitted effect of over 45% in size
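Yeast fusion mutant, YPEG (non-fermentable carbon), compound, 48 h at 37C non-permissive; CellTiterGlo added, 10 min RT, luminescence read. Rescued growth = division inhibition.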
Giardia killer: kills Giardia lamblia | 0.15% of 340,000 active | activity change, % at 7.66 µM, hits read low | Giardia lamblia trophozoite viability; in the data active means activity change below about -80%; inconclusive means between about -30% and that limit;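 further: parasites exposed to compound for two days anaerobically before the ATP read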
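Luminescent ATP signal served as the viability read-out, measured 15-30 min after adding ATP detection reagent to trophozoites that had been incubated with compounds for 48 hrs at 37 deg C anaerobically at 100 cells/well.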
B2AR arrestin: recruits beta-arrestin to the human beta2-adrenergic receptor | beta-arrestin recruitment to beta2AR, cell-based reporter | Potency, µM (highest dose often 46.1 µM), hits mostly activators | 0.02% of 330,000 active; further: nearly all actives have a fitted effect of over 65% in size
Target sequence (P07550 whole entry, looked up): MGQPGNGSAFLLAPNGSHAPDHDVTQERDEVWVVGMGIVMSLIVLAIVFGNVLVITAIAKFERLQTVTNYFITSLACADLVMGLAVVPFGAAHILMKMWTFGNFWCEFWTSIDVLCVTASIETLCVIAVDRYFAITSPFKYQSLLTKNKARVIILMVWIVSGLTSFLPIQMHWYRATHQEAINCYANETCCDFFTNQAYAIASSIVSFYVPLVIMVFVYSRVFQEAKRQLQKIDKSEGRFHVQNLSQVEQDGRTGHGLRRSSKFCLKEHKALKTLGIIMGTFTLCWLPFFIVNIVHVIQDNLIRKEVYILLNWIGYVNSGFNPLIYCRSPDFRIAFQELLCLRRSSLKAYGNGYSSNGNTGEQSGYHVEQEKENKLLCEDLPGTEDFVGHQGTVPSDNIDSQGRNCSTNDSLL
uPA surface inh: inhibitors of cell surface uPA generation | cell surface uPA generation assay, qHTS | Potency, µM (series often up to 38.3 µM), actives largely listed as inhibitors | 0.31% of 330,000 active | AID 540303; active means well fitted inhibition curve with a large enough effect; inconclusive means small, poorly fitted or top-dose-only effect; inactive means no such curve, though single readings can be large or run the other way; tested in mouse RAW 264.7 cells; further: nearly all actives have a fitted effect of over 55% in size
p53 reactivation: re-activators of mutant p53; H1299 p53-A138V BP100-luciferase reporter, luminescence, 24 h; Potency, µM (highest dose often 92.2 µM), most hits filed as activators; 0.063% of 320,000 active; further: nearly all actives have a fitted effect of over 45% in size
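p53-null H1299 cells stably carrying temperature-sensitive p53-A138V and a BP100-luciferase reporter were pinned with compounds (4-point, 1:5 series) and held 24 hrs at 37 deg C. Luminescence was read 10 min after detection reagent.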
Large screens that a line does not name were inactive. Shown are actives, neighbours in structure and some others; about 2.1% of the full set was active somewhere. Unless noted, the call rests on the fitted dose curve; in most records, active means well fitted curve in the direction sought with a large enough effect; inconclusive means small, poorly fitted or top-dose-only effect, or another doubt; inactive means no such curve, though single readings can be large; an effect the other way counts as inactive or inconclusive.

CC(NC(=O)c1cccc(S(=O)(=O)N2CCN(Cc3ccccc3)CC2)c1)c1ccccc1Cl (centres undefined)	none (no result: Mito fusion yeast, B2AR arrestin, p53 reactivation)
CSc1nc(N2CCOCC2)c2c(c1C#N)CCCCC2	none
CNC(=O)c1cc(-c2cccs2)on1	none (no result: Mito fusion yeast, Giardia killer, B2AR arrestin, uPA surface inh, p53 reactivation)
N#C/C(=C\c1ccc(Cl)cc1Cl)c1nc(-c2cccc(Cl)c2)cs1	none (no result: Mito fusion yeast, Giardia killer, B2AR arrestin, uPA surface inh, p53 reactivation)
CCSc1ncc(Cl)c(C(=O)Nc2sc3c(c2C(=O)OC)CCCC3)n1	none (no result: Mito fusion yeast, Giardia killer, B2AR arrestin, uPA surface inh, p53 reactivation)
O=C1CCCN1CCCN1CC(C(=O)N(CCO)Cc2ccccc2)CCC1=O (centres undefined)	ClpP mod 32µM
CC(C)CNC(=O)COC(=O)c1ccc(Cl)c(S(N)(=O)=O)c1	none
Cc1cccc(-n2cnc(C(=O)O)c2)n1	Mito fusion yeast 14µM (no result: ClpP mod)
CCc1nnc(N2C(=O)c3cccc4cccc(c34)C2=O)s1	ClpP mod 15.8µM
COc1ccc(/C=C/C(=O)NCc2ccccn2)cc1OC	none (no result: ClpP mod)
COCc1cc(C)nc(OCC(=O)N/N=C/c2ccco2)c1C#N	ClpP mod 14µM
O=C(CCCCCN1C(=O)[C@@H]2Cc3ccccc3CN2C1=O)Nc1cccc(F)c1	Mito fusion yeast 13µM
CCCCCCCC/C=C\CCCCCCCC(=O)NCc1ccc(O)c(OC)c1	none (no result: ClpP mod, Giardia killer, B2AR arrestin, uPA surface inh, p53 reactivation)
Cn1c(=O)n(C)c2cc(N3CCCCC3)c(NC(=O)c3c(F)cccc3F)cc21	none (no result: Mito fusion yeast, Giardia killer, B2AR arrestin, uPA surface inh, p53 reactivation)
O=C(NCCc1ccccc1)c1ccc2c(c1)N(Cc1ccccc1)C(=O)c1ccccc1S2=O (centres undefined)	none (no result: Mito fusion yeast, Giardia killer, B2AR arrestin, uPA surface inh, p53 reactivation)
Cc1cc2c(cc1C)C(c1cccc(F)c1)CC(=O)N2 (centres undefined)	none (no result: p53 reactivation)
COC(=O)c1ccc(C2=NOC(C)(c3sc(-c4ccc(Cl)cc4)nc3C)C2)cc1 (centres undefined)	ClpP mod 25µM
CCOc1ccc(Nc2ncnc3c2nc2n3CCCCC2)cc1	none (no result: Mito fusion yeast, Giardia killer, B2AR arrestin, uPA surface inh, p53 reactivation)
COc1ccc(C(N)c2csc(Nc3ccc(C(=O)NCCCO)cn3)n2)cc1 (centres undefined)	ClpP mod 28µM (no result: Mito fusion yeast, Giardia killer, B2AR arrestin, uPA surface inh, p53 reactivation)
COc1cc(SC)ccc1C(=O)Nc1ccc(Br)cn1	Giardia killer inconclusive, uPA surface inh inconclusive
CCOc1ccc(-c2nonc2NC(=O)c2oc3c(C)c(C)ccc3c2C)cc1OCC	none (no result: Mito fusion yeast, Giardia killer, B2AR arrestin, uPA surface inh, p53 reactivation)
COc1cc(SC)ccc1C(=O)Nc1ncc(C)s1	Giardia killer inconclusive, uPA surface inh 3.5µM
N#CC1=C(N)C(C#N)(C#N)C(c2cccnc2)C2CC(c3ccccc3)CC=C12 (centres undefined)	none
O=C(Nc1cc(Sc2ccccn2)cc([N+](=O)[O-])c1)c1cccc(Cl)c1	Mito fusion yeast 16µM
O=C(c1ccc(S(=O)(=O)N2CCCCCC2)cc1)N1CCC(CN2C(=O)c3cccc4cccc(c34)C2=O)CC1	ClpP mod 28µM
CCC(=O)Oc1ccc(C(=O)Nc2ccc3c(c2)C(=O)N(C2CCCCC2)C3=O)cc1	ClpP mod 25.1µM
Cc1cccc(-n2cnc(C(=O)NC3CCCCCC3)c2)n1	none
COc1ccc(-c2cc(C(=O)O)[nH]n2)cc1OC	none
O=C(c1ccncc1)N1CCN(C(=O)c2cccc3ccccc23)CC1	ClpP mod 14µM
O=C1c2cccc3cccc(c23)C(=O)N1c1cccnc1	ClpP mod 15.8µM
CSc1nc2n(n1)C(c1ccccn1)C1=C(CC(C)(C)CC1=O)N2 (centres undefined)	ClpP mod 25µM (no result: uPA surface inh)
O=C(Nc1ccccn1)c1ccc([N+](=O)[O-])o1	Giardia killer -93, uPA surface inh 7.1µM, p53 reactivation inconclusive
CCOC(=O)c1nnn(CC(=O)N2N=C(c3cccc4ccccc34)CC2c2ccccc2)c1C(=O)OCC (centres undefined)	ClpP mod 11µM
Nc1nc2ccccc2nc1N	ClpP mod 14µM
COc1cc2sc3cc(NCc4ccc(C)o4)ccc3c(=O)c2cc1OC	Giardia killer inconclusive, uPA surface inh 13µM (no result: Mito fusion yeast)
O=[N+]([O-])c1ccc(CN2CCN(c3ccccc3)CC2)o1	Giardia killer -92.1 (no result: ClpP mod, p53 reactivation)
O=S(=O)(Nc1ccc(-c2ccc(N3CCCC3)nn2)cc1)c1cc(F)ccc1F	none (no result: Mito fusion yeast, Giardia killer, B2AR arrestin, uPA surface inh, p53 reactivation)
Cc1[nH]n2c(=O)c3c(nc2c1-c1ccc(F)cc1)CCCC3	none (no result: ClpP mod)
CCc1ccc(CNC(=O)C2CCN(C(=O)c3ccc(-n4ccc5ccccc54)s3)CC2)cc1	ClpP mod 35.5µM (no result: Mito fusion yeast, Giardia killer, B2AR arrestin, uPA surface inh, p53 reactivation)
Cc1ccc(-c2c(C(=O)NCCc3ccccc3)oc(=O)c3ccccc23)cc1	Giardia killer inconclusive (no result: Mito fusion yeast, B2AR arrestin, uPA surface inh, p53 reactivation)
COC(=O)c1[nH]c2cccc(OC)c2c1NC(=O)CN1CCOCC1	ClpP mod 17.8µM
COc1cc(/C=C/C(=O)NCc2ccccn2)cc(OC)c1OC	ClpP mod 25µM
COc1ccccc1CCNC(=O)CCCn1c(=O)c2cccn2c2cccnc21	none (no result: Mito fusion yeast, Giardia killer, B2AR arrestin, uPA surface inh, p53 reactivation)
COc1cc(OC)c(NC(=O)CN2C(=O)CCn3nc(-c4cccn4C)cc32)cc1Cl	none (no result: Mito fusion yeast, Giardia killer, B2AR arrestin, uPA surface inh, p53 reactivation)
COc1ccc(Cn2c(SCc3ccc(C(=O)NCCc4ccccc4)cc3)nc3cccnc32)cc1	none (no result: Mito fusion yeast, Giardia killer, B2AR arrestin, uPA surface inh, p53 reactivation)
O=C(Nc1cccc(Oc2ccccc2)c1)C1Cc2c(-c3ccccc3)ccnc2O1 (centres undefined)	none (no result: Mito fusion yeast, Giardia killer, B2AR arrestin, uPA surface inh, p53 reactivation)
CC1=C(C(=O)OCCOC(C)C)C(c2cccnc2)C2=C(CCCC2=O)N1 (centres undefined)	ClpP mod inconclusive
COc1ccc(C(=O)N/N=C/c2ccc3cccc(OCc4ccccc4)c3n2)cc1	ClpP mod 3.2µM, p53 reactivation inconclusive
